# Only a selection was taken, and hits are over-represented in it overall.
# Cycloheximide cs: affects cycloheximide protein synthesis inhibition readout, counter-screen. AID 2314. hit rate 12% among 300,000. cell reporter, cycloheximide protein synthesis inhibition counterscreen. max response, %; in the data active = max response mostly above about 13%, no sharp cut-off; inactive = mostly below about 14%; also: read at 38.3 µM for the half of the compounds with a filed dose; 0% is about no effect
# NS1 inh: inhibitors of influenza NS1 protein function | Potency, µM (series often up to 46.1 µM), without a hit: at the highest dose activity, positive = more growth | hit rate 0.4% among 270,000 | AID 2326; calls by dose curve; also: potency is read from the fitted curve at half-maximal effect; actives are rising curves; nearly all actives have a fitted effect of over 50% in size
#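 Compounds were scored for reversing the slow growth caused by influenza A NS1 in S. cerevisiae, measured by optical density at 600 nm. Assay medium contained 2% galactose at pH 6.0; NS1-free yeast of the same strain were the positive control.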
# AmpC no deterg: AmpC beta-lactamase inhibition without detergent; hit rate 0.52% among 330,000; AmpC nitrocefin hydrolysis, absorbance 480 nm, 0.0001% Triton; Potency, µM (highest dose often 57.1 µM), without a hit: top-dose activity change, negative = inhibition, usual class: inhibitors; P00811;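 also: potency is read from the fitted curve at half-maximal effect; plate controls were no compound for no effect and no enzyme for full effect; nearly all actives have a fitted effect of over 20% in size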
# Target sequence (P00811 whole entry, looked up): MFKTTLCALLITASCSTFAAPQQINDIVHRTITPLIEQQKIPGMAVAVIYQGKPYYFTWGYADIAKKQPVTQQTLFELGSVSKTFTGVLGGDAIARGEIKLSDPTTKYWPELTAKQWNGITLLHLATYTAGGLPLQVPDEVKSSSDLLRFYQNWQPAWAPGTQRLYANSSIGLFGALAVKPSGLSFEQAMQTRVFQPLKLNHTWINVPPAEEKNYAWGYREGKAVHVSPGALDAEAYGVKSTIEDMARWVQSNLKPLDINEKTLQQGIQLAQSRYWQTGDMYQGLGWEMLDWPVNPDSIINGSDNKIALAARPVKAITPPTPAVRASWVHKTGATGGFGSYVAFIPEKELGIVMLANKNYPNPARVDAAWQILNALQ
#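 AmpC (5.3 nM in the dispensed reagent) in 20 mM phosphate pH 7.0 with 0.01% (detergent screen) or 0.0001% Triton X-100 was preincubated with compounds for 15 min at room temperature. Nitrocefin was then added from an 800 uM solution, and hydrolysis was followed at 480 nm.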
# AmpC detergent: blocks E. coli AmpC beta-lactamase in detergent assay. P00811. AmpC hydrolysis of nitrocefin, absorbance 480 nm, 0.01% Triton. Potency, µM (doses to about 114 µM), for inactives: top-dose activity change, negative = inhibition, usual class: inhibitors. hit rate 0.041% among 370,000;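 also: potency is read from the fitted curve at half-maximal effect; 0% = no-compound wells and -100% = no-enzyme wells; nearly all actives have a fitted effect of over 25% in size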
#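 AmpC (5.3 nM in the dispensed reagent) in 20 mM phosphate pH 7.0 with 0.01% (detergent screen) or 0.0001% Triton X-100 was preincubated with compounds for 15 min at room temperature. Nitrocefin was then added from an 800 uM solution, and hydrolysis was followed at 480 nm.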
# Shiga toxin inh: Shiga toxin inhibition; hit rate 9.2% among 290,000; inhibition, % at 38.7 µM; Vero cells, Shiga toxin protein synthesis inhibition reporter; in the data active = inhibition mostly above about 28%, no sharp cut-off; inactive = mostly below about 43%; also: 0% is about no effect
# * = called active by the depositor; ? = inconclusive; · = not tested or not shown; [ ] = another dose, or the depositor's remark. Unless noted, calls follow the shape of the dose curve; as a rule, active = well fitted curve in the direction sought with a large enough effect; inconclusive = small, poorly fitted or top-dose-only effect, or another doubt; inactive = no such curve, though single readings can be large; an effect the other way counts as inactive or inconclusive.
SMILES,Cycloheximide cs,NS1 inh,AmpC no deterg,AmpC detergent,Shiga toxin inh
O=C(CCC(=O)N1CCN(c2ccc(F)cc2)CC1)c1ccc(F)cc1,5,-5%,27%,1%,7
CC(=O)Nc1ccc(-c2ccc3nnc(C)n3n2)cc1,0,·,-23%,7%,30
CCOC(=O)C1(Cc2cccc(OC)c2)CCCN(C(=O)c2cc(C)oc2C)C1 (stereo not drawn),39*,-10%,79%,?,76*
Cc1nc(NC(=O)c2ccccc2)sc1C,27*,-14%,-15%,?,·
CCOc1ccc(S(=O)(=O)N(CC(=O)N2CCc3ccccc32)Cc2ccco2)cc1,31*,-54%,-17%,-7%,83*
COc1ccc(/C=C/C(=O)Oc2cccc(/C=N/NC(=O)COc3c(C)cccc3C)c2)cc1,53*,21%,-21%,-14%,105*
Cn1nnc2c(NCCc3ccccc3)ncnc21,·,·,·,0%,·
Cc1cc(C(=O)Nc2ccc(Nc3ccccc3)cc2)ccc1[N+](=O)[O-],20*,13%,-39%,-7%,·
COc1ccc(-n2c(=O)c3sc4ccccc4c3n(CC(=O)Nc3ccccc3F)c2=O)cc1,·,·,·,-5%,·
Oc1c(Br)cc(/C=N/Nc2ccc(Cl)nn2)cc1Br,12,-29%,-31%,2%,15
CCOCCOC(=O)c1[nH]c2c(c1C)C(=O)CC(c1ccc(N(C)C)cc1)C2 (stereo not drawn),7,-12%,8%,-16%,18
COc1ccc(C(=O)Nc2ccc3nc(N4CCC(C)CC4)cc(C)c3c2)cc1,·,·,·,-10%,·
CN(C)CCNc1cnn(-c2ccccc2)c(=O)c1Cl,17*,-1%,-21%,1%,55
Cc1nc2ccc(S(=O)(=O)NC(C(=O)NCc3ccc(Cl)cc3)C(C)C)cc2s1 (stereo not drawn),·,·,·,9%,·
COc1ccc(C)cc1COC(=O)c1[nH]c(C)c(C(C)=O)c1C,-2,-19%,-2%,1%,5
Cc1ccccc1NC(=S)N/N=C/c1ccc(O)cc1O,41*,-3%,?,2%,100*
Cc1c(C)n(CCc2ccccc2)c2ncnc(NCCCO)c12,48*,-7%,49%,-12%,102*
CCC1CCCCN1C(=O)c1ccc(OC2CCN(C(=O)CCOC)CC2)cc1 (stereo not drawn),16*,-7%,105%,7%,11
O=C(Cc1cc(=O)[nH][nH]1)N/N=C/c1cccc(Cl)c1Cl,-4,10µM*,-54%,5%,-2
Cc1sc(N)nc1-c1ccccc1,10,·,34%,-13%,-1
CCCN(CCC)CCNC(=O)c1cc2c(=O)oc3ccc(C)cc3c2s1,·,·,·,-11%,·
COc1ccc(/C=N\NC(=O)c2ccccc2Br)cc1COc1ccccc1,-1,-10%,-16%,9%,-21
S=c1[nH]c(-c2ccccc2)cn1/N=C/c1cccnc1,8,10%,-13%,-2%,-6
Cc1ccc(Cl)cc1NC(=O)Nc1c(C)n(C)n(-c2ccccc2)c1=O,2,-15%,-21%,?,0
O=C(CSc1nnc(-c2ccccc2F)o1)NC1CC1,·,·,-6%,·,·
SMILES,Cycloheximide cs,NS1 inh,AmpC no deterg,AmpC detergent,Shiga toxin inh
CCC1Oc2ccc(C)cc2N(CC(=O)NCc2ccc(F)cc2)C1=O (stereo not drawn),·,·,·,-5%,·
C=CCn1c(N)c(C(=O)NCCC2=CCCCC2)sc1=S,49*,-65%,-27%,?,106*
Cc1nn(-c2ccccc2)c2c1C(c1ccccc1)C(C#N)=C(N)O2 (stereo not drawn),-1,-16%,-21%,0%,-2
CCOC(=O)N1CCN(Cc2nc3cc(NC(=O)c4ccco4)ccc3n2CC)CC1,23*,-23%,-2%,0%,32
Cc1c(-c2ccn[nH]2)cc(NC(=O)c2ccc(Cl)cc2)c(=O)n1N,1,·,-27%,?,4
CCN(CC)C(=O)CN1C(=O)COCC1=O,-3,0%,-20%,1%,-3
CC1(C)CC(=O)C(C(c2cccc(O)c2O)C2C(=O)CC(C)(C)CC2=O)C(=O)C1,·,13%,·,·,·
CCC(=O)c1cn(CC(=O)NCc2ccco2)c2ccccc12,43*,-7%,·,-10%,61*
Cc1cc(C)cc(-n2ccn3c(CC(C)(C)CC(=O)O)nnc3c2=O)c1,·,·,·,-6%,·
CCc1ccc(N=C2N=C(N)c3ccccc32)cc1,32*,-67%,-32%,-3%,54*
CN(CC(=O)Nc1cccc(C(F)(F)F)c1)Cc1ccccc1,4,-1%,22%,6%,14
OC(COc1ccc2ccccc2c1Cl)CN1CCOCC1 (stereo not drawn),37*,-5%,62%,-4%,105*
CCCc1nc2ccccc2c(=O)n1-c1ccc(O)cc1,-5,-4%,-14%,7%,21
CC(Cc1ccccc1)NC(=O)CSc1nc2nc3c(cc2c(=O)n1-c1ccccc1)COC(C)(C)C3 (stereo not drawn),-4,-2%,-6%,-7%,28
O=C(CCc1nnc(CCCCc2ccccc2)o1)NCCN1CCOC1=O,21*,-31%,-4%,1%,84*
Nc1nnc(SCC(=O)Nc2ccccc2)s1,10*,-1%,0%,-2%,8
Cc1ccc(SCCC(=O)NCCSCc2ccco2)cc1,-2,-6%,-16%[2.29 µM],-9%,25
Cc1nc2ncccn2c1-c1csc(Nc2ccc(O)cc2)n1,12,11%,-22%,6%,33
Cc1nc(-c2cccc(NC(=O)c3ccco3)c2)cs1,27*,-39%,-9%,4%,45
CC(C)(C)c1ccc(NC(=O)COC(=O)C2(C)CC2(Cl)Cl)cc1 (stereo not drawn),49*,·,-25%,11%,77*
Cc1cc(C(=O)N2CC(C)CC(C)C2)n(-c2ccccc2)n1 (stereo not drawn),-3,-12%,8.9µM*,?,4
O=C(Nc1ccc(S(=O)(=O)N2CCOCC2)cc1)c1ccc(Br)o1,-2,-31%,-22%,-13%,6
COc1c(/C=N/NS(=O)(=O)c2ccc(C)cc2)c(CCN(C)C(C)=O)cc2c1OCO2,-1,-9%,8%,-1%,13
COc1ccc(C(=O)Nc2ccc3nc4n(c(=O)c3c2)CCCC4)cc1[N+](=O)[O-],0,0%,-25%,?,-9
O=S(=O)(c1ccc(F)cc1)N1CCN(c2ccccn2)CC1,-3,2%,-4%[2.29 µM],-7%,-6
SMILES,Cycloheximide cs,NS1 inh,AmpC no deterg,AmpC detergent,Shiga toxin inh
CC(=O)c1sc(NC(=O)c2ccc(Cl)cc2)nc1C,30*,-12%,-16%,-2%,71*
COC(=O)CN1C(=O)[C@@H]2[C@H](C1=O)[C@@H]1CC(C(=O)OC)=C[C@@H](C(=O)OC)C3C1=C(C(=O)C31CCCCC1)[C@@H]2C (stereo partly drawn),4,·,·,·,-6
Cc1nc(NC(=O)c2csc3ccccc23)sc1C,39*,-2%,-27%,?,123*
COc1ccc(C(=O)Nc2cc(C)nn2-c2nc3ccccc3[nH]2)c(OC)c1,20*,-5%,-17%,4%,20
O=C(COC(=O)/C=C/c1cccc(C(F)(F)F)c1)NCc1ccco1,·,·,-14%,0%,·
Cc1cccc(-c2nsc(SCC(=O)N3CCCC3)n2)c1,36*,-36%,31%,-2%,117*
CCN(CC)C(=O)Cn1cc(C(=O)C(=O)NCCCN2CCOCC2)c2ccccc21,1,0%,8%,12%,-6

# Bioassay records (PubChem)
